Assay results from the supplement of paper PMC11732987, “Enantioselective OTUD7B fragment discovery through chemoproteomics screening and high-throughput optimisation” (Communications Chemistry, 2025).

How the values were obtained:
Assay in all cases: log2 ratio of Biotin-Ahx-Ub-VS probe labelling (fragment/DMSO); higher = less target engagement (more negative = stronger competition), active = hit call of the paper (q ≤ 0.05, log2 ratio ≤ -1)
Conditions in all cases: compound concentration: 200 uM; treatment time: 3 h
USP19 = target: T1, USP19 (UniProt O94966)
T1 sequence (whole entry): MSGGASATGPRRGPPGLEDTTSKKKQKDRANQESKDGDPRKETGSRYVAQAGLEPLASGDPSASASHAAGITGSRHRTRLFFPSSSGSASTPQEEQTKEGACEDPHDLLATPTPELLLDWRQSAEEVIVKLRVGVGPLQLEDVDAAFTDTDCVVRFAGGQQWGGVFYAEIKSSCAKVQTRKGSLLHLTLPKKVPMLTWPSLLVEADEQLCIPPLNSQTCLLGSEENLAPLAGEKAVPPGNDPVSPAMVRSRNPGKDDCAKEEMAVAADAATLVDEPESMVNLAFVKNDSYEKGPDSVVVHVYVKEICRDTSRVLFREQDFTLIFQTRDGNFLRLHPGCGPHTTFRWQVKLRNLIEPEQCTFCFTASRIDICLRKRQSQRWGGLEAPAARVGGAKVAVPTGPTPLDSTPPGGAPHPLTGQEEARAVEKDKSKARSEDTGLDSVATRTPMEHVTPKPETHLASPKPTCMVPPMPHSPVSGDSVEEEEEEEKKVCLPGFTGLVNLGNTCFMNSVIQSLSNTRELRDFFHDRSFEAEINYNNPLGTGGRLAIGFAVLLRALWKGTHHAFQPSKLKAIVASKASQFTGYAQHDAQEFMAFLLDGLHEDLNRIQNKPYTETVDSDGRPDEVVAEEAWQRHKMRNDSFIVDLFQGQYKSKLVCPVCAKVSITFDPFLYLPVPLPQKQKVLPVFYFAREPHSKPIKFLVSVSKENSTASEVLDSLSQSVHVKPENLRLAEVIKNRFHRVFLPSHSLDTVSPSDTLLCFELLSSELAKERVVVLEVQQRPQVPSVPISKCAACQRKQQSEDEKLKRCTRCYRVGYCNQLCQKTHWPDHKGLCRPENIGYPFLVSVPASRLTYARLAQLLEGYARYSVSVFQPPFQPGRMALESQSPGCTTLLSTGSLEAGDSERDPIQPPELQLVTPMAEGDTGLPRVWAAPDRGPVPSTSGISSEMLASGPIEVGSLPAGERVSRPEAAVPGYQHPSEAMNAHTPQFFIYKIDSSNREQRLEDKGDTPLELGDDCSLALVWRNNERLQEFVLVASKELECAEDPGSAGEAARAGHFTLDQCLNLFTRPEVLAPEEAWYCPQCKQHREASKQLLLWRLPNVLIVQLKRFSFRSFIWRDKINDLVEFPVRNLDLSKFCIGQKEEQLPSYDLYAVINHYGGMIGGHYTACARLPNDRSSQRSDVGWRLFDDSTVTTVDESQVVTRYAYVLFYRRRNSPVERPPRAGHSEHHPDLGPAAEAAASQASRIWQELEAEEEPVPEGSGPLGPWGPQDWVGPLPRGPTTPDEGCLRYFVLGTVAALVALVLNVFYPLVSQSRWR
Method in brief: (§1)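 Fragment (200 µM) or vehicle was incubated for 3 h with triplicate HEK293T lysate samples of 495 µg, which were then treated with Biotin-Ahx-Ub-VS at 0.5 µM final for 1 h. Labelled DUBs were enriched on NeutrAvidin, digested with LysC and trypsin, and analysed by diaPASEF LC-MS/MS. Values are average log2 fragment/vehicle ratios from an unpaired t-test on global-median-normalised Spectronaut label-free quantities, using proteins with ≥2 unique peptides.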

USP22 = target: T2, USP22 (UniProt Q9UPT9)
T2 sequence (whole entry): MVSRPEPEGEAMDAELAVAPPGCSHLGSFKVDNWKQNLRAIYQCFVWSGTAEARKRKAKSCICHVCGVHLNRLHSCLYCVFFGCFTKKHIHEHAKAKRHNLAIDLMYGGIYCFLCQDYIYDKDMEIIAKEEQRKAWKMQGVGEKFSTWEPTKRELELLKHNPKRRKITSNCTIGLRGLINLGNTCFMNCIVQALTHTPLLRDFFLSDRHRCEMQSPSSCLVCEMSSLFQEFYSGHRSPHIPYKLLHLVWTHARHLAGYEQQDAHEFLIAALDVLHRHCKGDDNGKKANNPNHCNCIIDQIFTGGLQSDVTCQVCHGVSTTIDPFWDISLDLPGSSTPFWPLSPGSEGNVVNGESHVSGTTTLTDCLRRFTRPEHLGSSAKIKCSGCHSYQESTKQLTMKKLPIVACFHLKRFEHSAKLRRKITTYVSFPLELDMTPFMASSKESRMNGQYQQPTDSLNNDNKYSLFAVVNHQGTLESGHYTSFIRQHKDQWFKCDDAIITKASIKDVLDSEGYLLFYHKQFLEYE
Method in brief: as §1

USP24 = USP24 (UniProt Q9UPU5)
Method in brief: as §1

USP25 = target: T3, USP25 (UniProt Q9UHP3)
T3 sequence (whole entry): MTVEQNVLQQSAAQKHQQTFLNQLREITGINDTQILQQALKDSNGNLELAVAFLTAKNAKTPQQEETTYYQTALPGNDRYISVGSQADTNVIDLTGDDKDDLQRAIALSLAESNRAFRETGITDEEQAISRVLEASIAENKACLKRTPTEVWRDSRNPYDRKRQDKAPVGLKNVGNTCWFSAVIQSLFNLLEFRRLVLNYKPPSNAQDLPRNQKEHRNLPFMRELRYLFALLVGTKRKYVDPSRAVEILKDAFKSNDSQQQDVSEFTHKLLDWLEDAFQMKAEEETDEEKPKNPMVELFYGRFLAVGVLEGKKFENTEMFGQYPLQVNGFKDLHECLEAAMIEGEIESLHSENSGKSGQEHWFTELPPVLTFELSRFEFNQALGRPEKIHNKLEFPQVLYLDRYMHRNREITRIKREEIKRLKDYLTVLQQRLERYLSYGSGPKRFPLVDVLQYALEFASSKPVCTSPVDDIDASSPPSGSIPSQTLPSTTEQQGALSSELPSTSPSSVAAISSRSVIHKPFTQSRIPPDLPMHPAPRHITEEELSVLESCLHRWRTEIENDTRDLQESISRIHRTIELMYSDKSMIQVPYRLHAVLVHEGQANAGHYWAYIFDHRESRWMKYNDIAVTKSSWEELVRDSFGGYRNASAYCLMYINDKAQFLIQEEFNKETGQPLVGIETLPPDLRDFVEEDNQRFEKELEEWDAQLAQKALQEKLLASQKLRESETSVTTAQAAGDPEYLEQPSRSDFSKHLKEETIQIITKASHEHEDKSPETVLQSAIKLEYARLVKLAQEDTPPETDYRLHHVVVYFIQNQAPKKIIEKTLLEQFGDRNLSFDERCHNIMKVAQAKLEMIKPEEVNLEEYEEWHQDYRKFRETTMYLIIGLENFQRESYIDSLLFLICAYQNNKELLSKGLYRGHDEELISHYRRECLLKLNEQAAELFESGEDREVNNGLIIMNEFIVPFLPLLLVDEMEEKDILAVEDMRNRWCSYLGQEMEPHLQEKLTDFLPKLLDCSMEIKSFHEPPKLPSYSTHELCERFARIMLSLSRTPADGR
Method in brief: as §1

USP28 = target: T4, USP28 (UniProt Q96RU2)
T4 sequence (whole entry): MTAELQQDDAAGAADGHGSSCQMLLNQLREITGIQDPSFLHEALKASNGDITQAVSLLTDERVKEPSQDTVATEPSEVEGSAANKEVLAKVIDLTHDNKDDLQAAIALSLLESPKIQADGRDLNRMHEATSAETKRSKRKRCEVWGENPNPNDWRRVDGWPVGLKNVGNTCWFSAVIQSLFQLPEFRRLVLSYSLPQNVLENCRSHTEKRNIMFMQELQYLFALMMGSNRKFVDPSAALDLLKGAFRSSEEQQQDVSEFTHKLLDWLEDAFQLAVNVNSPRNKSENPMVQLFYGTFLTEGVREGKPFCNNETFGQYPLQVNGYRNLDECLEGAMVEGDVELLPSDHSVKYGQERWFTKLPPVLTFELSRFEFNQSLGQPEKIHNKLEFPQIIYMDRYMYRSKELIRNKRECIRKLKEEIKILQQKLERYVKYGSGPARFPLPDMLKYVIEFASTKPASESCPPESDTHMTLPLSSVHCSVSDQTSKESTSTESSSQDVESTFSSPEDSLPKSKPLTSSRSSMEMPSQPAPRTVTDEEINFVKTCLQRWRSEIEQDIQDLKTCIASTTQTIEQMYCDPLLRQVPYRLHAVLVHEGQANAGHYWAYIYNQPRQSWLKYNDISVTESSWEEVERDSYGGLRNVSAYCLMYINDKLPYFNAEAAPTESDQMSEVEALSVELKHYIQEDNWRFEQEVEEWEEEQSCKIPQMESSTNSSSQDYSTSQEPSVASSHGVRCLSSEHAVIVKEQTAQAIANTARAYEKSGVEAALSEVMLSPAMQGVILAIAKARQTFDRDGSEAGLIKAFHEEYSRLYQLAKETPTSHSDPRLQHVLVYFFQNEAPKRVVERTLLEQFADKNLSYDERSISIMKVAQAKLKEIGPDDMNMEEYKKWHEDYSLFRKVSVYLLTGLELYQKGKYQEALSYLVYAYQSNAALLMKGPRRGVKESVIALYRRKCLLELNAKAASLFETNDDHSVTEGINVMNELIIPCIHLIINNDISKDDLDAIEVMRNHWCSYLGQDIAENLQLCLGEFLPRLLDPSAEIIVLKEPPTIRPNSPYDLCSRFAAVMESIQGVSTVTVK
Method in brief: as §1

Measured: log2 ratio of Biotin-Ahx-Ub-VS probe labelling

Chain of USP24 (Q9UPU5 whole entry): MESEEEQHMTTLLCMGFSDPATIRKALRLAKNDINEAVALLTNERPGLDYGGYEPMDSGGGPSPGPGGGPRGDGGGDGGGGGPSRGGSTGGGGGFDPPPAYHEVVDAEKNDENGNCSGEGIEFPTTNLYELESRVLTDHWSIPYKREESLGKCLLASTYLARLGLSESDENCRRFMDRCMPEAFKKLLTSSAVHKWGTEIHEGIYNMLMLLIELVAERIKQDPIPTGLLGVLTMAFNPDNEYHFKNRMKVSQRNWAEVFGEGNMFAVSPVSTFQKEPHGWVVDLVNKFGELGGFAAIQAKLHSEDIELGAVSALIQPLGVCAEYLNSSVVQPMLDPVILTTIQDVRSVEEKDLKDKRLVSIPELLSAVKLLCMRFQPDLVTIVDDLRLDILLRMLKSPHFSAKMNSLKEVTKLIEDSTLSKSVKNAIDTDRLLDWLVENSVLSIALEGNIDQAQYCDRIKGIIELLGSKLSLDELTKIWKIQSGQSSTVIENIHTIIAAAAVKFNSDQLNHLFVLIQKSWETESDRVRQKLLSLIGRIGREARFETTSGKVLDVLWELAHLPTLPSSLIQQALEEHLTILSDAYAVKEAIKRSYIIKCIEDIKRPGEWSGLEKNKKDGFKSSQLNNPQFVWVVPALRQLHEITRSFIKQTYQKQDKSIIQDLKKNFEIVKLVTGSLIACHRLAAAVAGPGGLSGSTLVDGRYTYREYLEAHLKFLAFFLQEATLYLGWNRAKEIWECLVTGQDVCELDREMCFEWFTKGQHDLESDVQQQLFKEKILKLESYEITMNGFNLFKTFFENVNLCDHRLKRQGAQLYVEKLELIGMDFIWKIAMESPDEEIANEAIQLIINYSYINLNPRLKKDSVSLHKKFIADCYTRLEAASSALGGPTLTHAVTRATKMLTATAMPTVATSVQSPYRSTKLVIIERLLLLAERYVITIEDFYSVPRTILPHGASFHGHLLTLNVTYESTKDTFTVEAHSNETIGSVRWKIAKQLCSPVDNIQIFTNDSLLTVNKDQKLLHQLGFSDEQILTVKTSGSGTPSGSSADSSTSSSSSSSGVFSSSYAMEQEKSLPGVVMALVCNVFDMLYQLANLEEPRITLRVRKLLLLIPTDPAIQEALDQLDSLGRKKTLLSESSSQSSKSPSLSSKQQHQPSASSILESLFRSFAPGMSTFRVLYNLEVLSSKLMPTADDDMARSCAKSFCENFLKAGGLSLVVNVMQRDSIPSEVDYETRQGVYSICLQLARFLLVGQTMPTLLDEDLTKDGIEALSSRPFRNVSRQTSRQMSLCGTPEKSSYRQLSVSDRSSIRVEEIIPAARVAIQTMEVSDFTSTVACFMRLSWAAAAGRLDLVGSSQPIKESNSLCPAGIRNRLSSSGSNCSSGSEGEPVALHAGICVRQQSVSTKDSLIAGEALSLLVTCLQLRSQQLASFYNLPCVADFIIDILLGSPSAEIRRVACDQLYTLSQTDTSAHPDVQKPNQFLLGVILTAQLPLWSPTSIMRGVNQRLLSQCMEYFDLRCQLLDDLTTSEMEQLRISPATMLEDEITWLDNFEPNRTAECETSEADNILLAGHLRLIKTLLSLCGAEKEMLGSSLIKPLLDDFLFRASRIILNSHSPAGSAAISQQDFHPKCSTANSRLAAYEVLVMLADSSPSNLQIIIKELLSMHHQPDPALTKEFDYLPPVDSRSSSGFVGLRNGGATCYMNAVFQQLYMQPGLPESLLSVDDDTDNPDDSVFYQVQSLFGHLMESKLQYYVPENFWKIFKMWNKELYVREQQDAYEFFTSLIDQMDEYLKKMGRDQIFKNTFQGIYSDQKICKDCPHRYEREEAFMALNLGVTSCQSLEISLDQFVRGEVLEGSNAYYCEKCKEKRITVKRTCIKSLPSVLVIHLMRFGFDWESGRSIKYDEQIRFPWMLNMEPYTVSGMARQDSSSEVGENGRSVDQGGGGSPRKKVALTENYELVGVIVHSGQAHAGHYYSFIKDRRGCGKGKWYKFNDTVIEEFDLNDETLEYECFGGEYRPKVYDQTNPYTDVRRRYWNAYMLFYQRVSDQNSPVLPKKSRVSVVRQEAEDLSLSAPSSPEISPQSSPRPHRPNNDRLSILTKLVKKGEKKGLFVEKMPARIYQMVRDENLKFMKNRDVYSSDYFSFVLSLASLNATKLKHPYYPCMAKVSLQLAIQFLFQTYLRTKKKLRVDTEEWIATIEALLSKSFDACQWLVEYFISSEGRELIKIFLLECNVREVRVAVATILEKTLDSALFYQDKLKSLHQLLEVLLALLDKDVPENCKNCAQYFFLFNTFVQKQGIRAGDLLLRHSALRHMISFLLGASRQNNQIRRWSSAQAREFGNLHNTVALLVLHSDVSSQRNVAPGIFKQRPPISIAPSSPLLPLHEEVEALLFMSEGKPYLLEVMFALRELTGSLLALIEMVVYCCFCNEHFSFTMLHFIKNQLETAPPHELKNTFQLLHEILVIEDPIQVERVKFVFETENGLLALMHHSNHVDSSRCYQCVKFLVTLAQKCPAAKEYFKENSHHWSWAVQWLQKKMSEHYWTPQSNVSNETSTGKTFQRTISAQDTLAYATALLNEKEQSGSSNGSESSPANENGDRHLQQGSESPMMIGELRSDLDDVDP

O=C(CCl)N1CCOC2(CCC2)C1
inactive: USP19 0.0251 | USP22 0.184 | USP24 -0.0132 | USP25 -0.216 | USP28 -0.0963
